Source: PubChem BioAssay
Most compounds without a hit are left out; they make up all but 2.4% or so of the library.
PERK inh: inhibitors of human PERK kinase. CHO PERK-DD fusion, SEAP luminescence translation reporter. 220,000 tested, 0.17% active. AID 1416. Q9NZJ5. inhibition, % at 5.6 µM;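 active = inhibition above the mean inhibition of all tested compounds plus 3 SD, set separately per screening campaign, cut at about 2.9% in these data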;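 also: PERK kinase domain activated by AP20187 dimerizer at 100 nM; 0% = DMSO with dimerizer and 100% = rapamycin at 8.4 µM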
eIF4E 4G PPI: blocks eIF4E binding to eIF4G; inhibition, % at 21.7 µM; TR-FRET eIF4E-eIF4GI(517-606) binding, 2 h; P63073+Q04637; 220,000 tested, 0.37% active;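 active = inhibition above about 30%, limit read from the data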;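 also: 0% = full FRET control wells and 100% = background wells lacking eIF4GI fragment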
PfM18AAP inh-1: blocks P. falciparum M18 aspartyl aminopeptidase | AID 1822 | 290,000 tested, 1.2% active | inhibition, % at 7.35 µM | recombinant PfM18AAP, H-Glu-NHMec fluorogenic cleavage;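 active = inhibition above the campaign mean inhibition over all tested compounds plus 3 SD, cut at about 28% in these data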;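 also: 0% = plate median of test compound wells and 100% = 2 mM ZnCl2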
eIF4H FP inh: inhibitors of RNA binding by human eIF4H; inhibition, % at 35 µM; eIF4H fluorescence polarization binding assay; Q15056; 290,000 tested, 0.94% active;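 also: calls also rest on retests at 20 µM and on dose response follow-up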
PABP FP inh: blocks human PABP binding to poly(A) RNA; P11940; fluorescence polarization; inhibition, % at 35 µM; 290,000 tested, 1% active; AID 2014;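 also: calls also rest on retests at 20 µM and on dose response follow-up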
Target sequence (P11940 whole entry, looked up): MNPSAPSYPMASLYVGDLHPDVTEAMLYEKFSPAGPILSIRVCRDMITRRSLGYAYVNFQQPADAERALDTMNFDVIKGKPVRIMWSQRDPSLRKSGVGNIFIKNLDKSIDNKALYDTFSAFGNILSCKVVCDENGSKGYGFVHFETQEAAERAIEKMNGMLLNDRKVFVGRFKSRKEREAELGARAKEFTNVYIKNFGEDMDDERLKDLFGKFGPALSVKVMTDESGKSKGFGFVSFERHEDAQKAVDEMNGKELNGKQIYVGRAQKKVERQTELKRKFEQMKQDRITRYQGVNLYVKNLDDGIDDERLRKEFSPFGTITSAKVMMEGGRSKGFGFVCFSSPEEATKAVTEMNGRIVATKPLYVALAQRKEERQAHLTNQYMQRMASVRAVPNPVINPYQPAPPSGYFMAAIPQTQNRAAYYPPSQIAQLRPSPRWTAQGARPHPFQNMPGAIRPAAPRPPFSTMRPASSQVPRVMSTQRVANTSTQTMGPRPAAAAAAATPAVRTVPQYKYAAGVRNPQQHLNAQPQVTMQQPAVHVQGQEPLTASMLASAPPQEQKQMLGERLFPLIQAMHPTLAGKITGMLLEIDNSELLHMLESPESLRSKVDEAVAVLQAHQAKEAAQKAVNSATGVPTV
MLLE-PAM2 inh: blocks PAM2 peptide binding to the PABP1 MLLE domain | GST-MLLE / FITC-PAM2 fluorescence polarization | inhibition, % at 20 µM | P11940 | 360,000 tested, 0.36% active; in the data active = inhibition above about 35%, passing the limit was not always enough;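 also: plate controls were DMSO wells with GST-MLLE for no effect and wells lacking GST-MLLE protein for full effect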
PfM18AAP inh-2: PfM18AAP inhibition, confirmation; AID 2170; recombinant PfM18AAP, H-Glu-NHMec fluorogenic cleavage; 2,400 tested, 28% active; shares compounds with PfM18AAP inh-1; inhibition, % at 7.35 µM;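 active = mean inhibition over replicate wells above the hit cutoff set for the earlier primary screen, cut at about 29% in these data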;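 also: 0% = median of test compound wells and 100% = 2 mM ZnCl2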
CTSL1 counter: Cathepsin L (human) inhibition, confirmation. shares compounds with PfM18AAP inh-1. purified cathepsin L1, Z-Leu-Arg-MCA fluorescence. inhibition, % at 5.96 µM. 2,400 tested, under 10 active;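 active = average inhibition across replicates above the hit cutoff set in the earlier primary screen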;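 also: 0% = median of test compound wells and 100% = Z-Phe-Ala-diazomethylketone 1 µM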
An asterisk follows results filed as active; ? = inconclusive; nt = no result shown. Unless noted, no rule for the calls is given here.

SMILES	PERK inh	eIF4E 4G PPI	PfM18AAP inh-1	eIF4H FP inh	PABP FP inh	MLLE-PAM2 inh	PfM18AAP inh-2	CTSL1 counter
COc1cc(C2Nc3ccc4ncccc4c3C3=C2C(=O)CCC3)cc(OC)c1O (centres undefined)	0	5	43*	46	48	32	-5	2
COc1cc([N+](=O)[O-])ccc1NC(=O)NNC(=O)c1sccc1C	nt	nt	53*	11	-6	-40	45*	-2
CCn1c(CSc2nc3ccccc3s2)nnc1SCC(=O)c1ccc(Cl)cc1	1	-31	4	-7	-1	-54	nt	nt
CC1(C)OC(C)(C)/C(=C/Nc2ccc(O)cc2)C1=O	0	21	43*	104	8	18	-51	4
Cc1nn(-c2ccccc2)c2nc(N)c(C#N)c(-c3ccc(O)c(O)c3)c12	nt	nt	70*	-9	9	-14	48*	0
Cc1oc(/N=C/c2ccc(Cl)cc2Cl)c(C#N)c1C	0	4	-4	18	35	-3	nt	nt
CCN(C(=O)C(C)Sc1ccc(S(=O)(=O)N2CCOCC2)cn1)c1ccccc1 (centres undefined)	nt	nt	nt	nt	nt	30	nt	nt
O=C1N=C(N2CCCC2)S/C1=C\c1cn[nH]c1-c1ccccc1	1	-1	4	-9	38	nt	nt	nt
CN1CCC2(CC1)N=C(c1ccc(F)cc1)C(=S)N2C(=O)c1ccccc1	0	3	33*	12	22	27	-39	-2
COc1ccc(C(=O)Nn2cnnc2)cc1OC	0	5	43*	89*	72*	1	26	-1
CCN1C(=O)/C(=C2/SC(C)=C(C)N2CC)SC1=S	0	-5	38*	0	10	52*	-31	0
COc1ccc(S(=O)(=O)N2CCN(CC(=O)NC3CC3)CC2)cc1	nt	nt	3	-2	-9	0	nt	nt
CC(Sc1nccn1C)C(=O)Nc1ccccc1 (centres undefined)	nt	nt	-3	3	-6	5	nt	nt
CC(=O)N(c1ccc2oc(=O)sc2c1)S(=O)(=O)c1cccs1	1	-6	40*	53	7	29	-23	3
Cc1ccccc1NC(=S)N(Cc1ccccc1)Cc1cccnc1	0	-1	5	-1	2	-29	nt	nt
COc1cc(/C=N/N2C(=O)CSC2=S)ccc1O	0	1	33*	-7	5	-35	10	-1
Cc1cccc(NC(=S)N/N=C2/CCCCc3ccccc32)c1	-1	5	-8	12	-10	34	nt	nt
COc1cc(/C=N/Nc2nncn2N)ccc1OCc1c(C)no[n+]1[O-]	3	-5	51*	1	2	4	-6	5
C/C(=N\Nc1nc(N)cc(Cl)n1)c1cccc([N+](=O)[O-])c1	1	0	34*	1	-8	14	-45	3
CN1CCc2cccc3c2C1Cc1ccc(O)c(O)c1-3 (centres undefined)	nt	nt	75*	-7	0	1	74*	-9
COCCCNc1nc2ccccc2nc1NS(=O)(=O)c1ccc(C)cc1C	-1	4	-3	-2	7	1	nt	nt
CCN(CC)c1cccc(OC2=NS(=O)(=O)c3ccccc32)c1	0	3	36*	58*	35	-16	2	1
CCN(C(=O)COC(=O)CCC(=O)c1ccccc1)c1c(N)n(Cc2ccccc2)c(=O)[nH]c1=O	nt	nt	nt	nt	nt	9	nt	nt
NS(=O)(=O)c1ccc(CCNC(=O)c2ccc[nH]c2=S)cc1	nt	nt	43*	-9	-7	38	7	-9
Cc1cc(NN)nc(NS(=O)(=O)c2ccc(Cl)cc2)n1	1	5	37*	0	-7	0	22	-1
SMILES	PERK inh	eIF4E 4G PPI	PfM18AAP inh-1	eIF4H FP inh	PABP FP inh	MLLE-PAM2 inh	PfM18AAP inh-2	CTSL1 counter
Cc1ccc(S(=O)(=O)c2nc(-c3ccc(F)cc3)oc2N2CCOCC2)cc1	nt	nt	0	8	8	-21	nt	nt
O=C(Cc1ccccc1)N/N=C/C=C/c1ccccc1[N+](=O)[O-]	1	0	7	-10	6	13	nt	nt
CCOc1ccccc1N=C1SCC(C)N1C(=O)C1CCN(c2ncnc3sc(C)c(C)c23)CC1 (centres undefined)	nt	nt	nt	nt	nt	-11	nt	nt
N#C/C(=C\c1c[nH]c2ccccc12)C(N)=O	1	-7	1	5	9	4	nt	nt
Cc1onc(-c2c(Cl)cccc2Cl)c1C(=O)Nn1cnnc1	-1	2	45*	-11	6	-2	37*	2
Cc1ccc(-n2c(C)cc(/C=N/NC(=O)c3ccc(CN4CCOCC4)cc3)c2C)cc1	0	1	8	-2	13	-34	nt	nt
Cc1cc(NN)nc(NS(=O)(=O)c2ccccc2)n1	0	-2	35*	-14	-2	1	4	-4
O=c1cc(CN(Cc2ccccc2)Cc2ccccc2)c2ccccc2o1	nt	nt	nt	nt	nt	-15	nt	nt
O=C(NCC1CCCO1)c1nn2c(C(F)(F)F)cc(-c3ccco3)nc2c1Cl (centres undefined)	nt	nt	2	2	-2	60	nt	nt
CNC(=S)n1cnc(N)n1	2	-9	40*	-5	2	-9	-34	0
CC(NC(=O)C1CCCN(C(=O)c2ccc(Cl)cc2)C1)c1cccc(C(F)(F)F)c1 (centres undefined)	nt	nt	nt	nt	nt	-3	nt	nt
C/C(CC(=O)Nc1ccc2ccccc2c1)=N\NC(=O)c1ccc(O)c(O)c1	nt	nt	68*	-8	1	5	50*	-2
CC(=O)c1ccc(NC(=O)/C(=C\c2ccco2)NC(=O)c2ccco2)cc1	nt	nt	7	-6	9	-27	nt	nt
CCCN(CCC)C(=O)Cn1c(=O)n(CCCCCC(=O)Nc2ccccc2)c(=O)c2sccc21	1	7	-3	-4	-20	3	nt	nt
O=C(Nn1cnnc1)c1ccc(Cl)cc1	nt	nt	42*	93	8	-1	26	0
COc1ccc(/C=C(\C#N)c2nc3ccc(C)cc3[nH]2)cc1Oc1ccc(C(F)(F)F)cc1[N+](=O)[O-]	1	-27	3	45	24	-9	nt	nt
Cc1cc(N/N=C/c2ccc(O)cc2O)nc(-c2ccccc2O)n1	0	2	52*	0	7	11	54*	-1
CCOC(=O)c1c(C)oc2c(CC(=O)c3ccccc3)c(Cl)c(O)c(O)c12	0	-4	45*	-1	-4	-32	24	3
O=C(CSc1nc(-c2ccccc2)nc2ccccc12)Nc1cccc(C(=O)O)c1	1	2	-4	2	7	-10	nt	nt
O=C(Nn1cnnc1)c1ccc(F)c(S(=O)(=O)N2CCCCC2)c1	1	6	47*	11	17	3	53*	2
